# In paper PMC7862700, “An all-to-all approach to the identification of sequence-specific readers for epigenetic DNA modifications on cytosine”:
# Assays:
# Experiment in all cases: DAPPL (digital affinity profiling via proximity ligation, sequencing); 10 mM Tris-HCl pH 7.5, 50 mM NaCl, 1 mM DTT, 4% glycerol, room temperature, 30 min; GST-TFs on glutathione beads, 16-mer random dsDNA library, 0.1% formaldehyde crosslink after washing; high values mean tight binding
# FLI1 = target: T1, FLI1 (Homo sapiens, UniProt Q01543 1-452); settings: protein: recombinant; tags: N-terminal GST; dsDNA, one strand shown
# T1 sequence: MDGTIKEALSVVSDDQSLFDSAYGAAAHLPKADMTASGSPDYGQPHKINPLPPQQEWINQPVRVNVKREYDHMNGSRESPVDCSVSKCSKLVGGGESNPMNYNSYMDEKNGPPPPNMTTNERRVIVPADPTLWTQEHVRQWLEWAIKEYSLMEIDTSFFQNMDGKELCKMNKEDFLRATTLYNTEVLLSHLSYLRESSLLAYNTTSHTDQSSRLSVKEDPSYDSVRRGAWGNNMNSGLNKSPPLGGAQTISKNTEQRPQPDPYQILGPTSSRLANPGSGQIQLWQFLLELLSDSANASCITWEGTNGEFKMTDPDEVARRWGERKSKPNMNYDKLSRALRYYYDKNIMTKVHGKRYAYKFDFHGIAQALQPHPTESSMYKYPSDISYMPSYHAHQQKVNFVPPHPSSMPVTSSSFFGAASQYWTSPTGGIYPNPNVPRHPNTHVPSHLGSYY
# Procedure, shortened: (§1)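 Each value of binding signal is a hexamer's read frequency for a factor divided by the same hexamer's frequency in the tag-only sample. Barcoded, bead-captured GST fusions of human transcription factors made in yeast were pooled with that sample and incubated with 200 nmole of a random double-stranded 16-mer DNA library in Tris/NaCl/DTT/glycerol buffer at room temperature for 30 min. Washing, 0.1% formaldehyde crosslinking, proximity ligation, PCR and Illumina NextSeq500 sequencing followed.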
# ELK1 = target: T2, ELK1 (Homo sapiens, UniProt P19419 1-428); settings: protein: recombinant; tags: N-terminal GST; dsDNA, one strand shown
# T2 sequence: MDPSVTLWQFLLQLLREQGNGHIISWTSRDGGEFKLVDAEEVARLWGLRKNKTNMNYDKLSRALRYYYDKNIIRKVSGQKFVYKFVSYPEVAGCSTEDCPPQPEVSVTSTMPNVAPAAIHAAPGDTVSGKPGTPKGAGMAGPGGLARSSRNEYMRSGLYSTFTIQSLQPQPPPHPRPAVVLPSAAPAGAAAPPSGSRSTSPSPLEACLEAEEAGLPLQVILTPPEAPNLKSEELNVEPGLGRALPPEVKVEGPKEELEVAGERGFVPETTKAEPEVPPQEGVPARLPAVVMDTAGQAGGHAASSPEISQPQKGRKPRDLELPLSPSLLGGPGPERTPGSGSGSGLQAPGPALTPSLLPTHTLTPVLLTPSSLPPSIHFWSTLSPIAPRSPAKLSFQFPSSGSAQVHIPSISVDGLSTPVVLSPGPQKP
# Procedure, shortened: as §1
# GABPA = target: T3, GABPA (Homo sapiens, UniProt Q06546 1-454); settings: protein: recombinant; tags: N-terminal GST; dsDNA, one strand shown
# T3 sequence: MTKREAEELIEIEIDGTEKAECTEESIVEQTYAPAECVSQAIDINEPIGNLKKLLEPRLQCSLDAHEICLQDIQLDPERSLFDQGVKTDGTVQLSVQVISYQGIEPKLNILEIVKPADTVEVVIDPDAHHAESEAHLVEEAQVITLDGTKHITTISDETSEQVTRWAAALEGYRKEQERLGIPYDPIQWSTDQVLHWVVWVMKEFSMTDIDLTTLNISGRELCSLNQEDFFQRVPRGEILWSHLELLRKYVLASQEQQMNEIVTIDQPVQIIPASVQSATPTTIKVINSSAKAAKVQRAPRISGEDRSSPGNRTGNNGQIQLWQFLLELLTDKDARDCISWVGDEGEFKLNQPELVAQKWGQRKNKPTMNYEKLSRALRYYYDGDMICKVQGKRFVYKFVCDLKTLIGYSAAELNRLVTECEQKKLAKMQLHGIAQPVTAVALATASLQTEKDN
# Procedure, shortened: as §1
# ERG = target: T4, ERG (Homo sapiens, UniProt P11308 1-479); settings: protein: recombinant; tags: N-terminal GST; dsDNA, one strand shown
# T4 sequence: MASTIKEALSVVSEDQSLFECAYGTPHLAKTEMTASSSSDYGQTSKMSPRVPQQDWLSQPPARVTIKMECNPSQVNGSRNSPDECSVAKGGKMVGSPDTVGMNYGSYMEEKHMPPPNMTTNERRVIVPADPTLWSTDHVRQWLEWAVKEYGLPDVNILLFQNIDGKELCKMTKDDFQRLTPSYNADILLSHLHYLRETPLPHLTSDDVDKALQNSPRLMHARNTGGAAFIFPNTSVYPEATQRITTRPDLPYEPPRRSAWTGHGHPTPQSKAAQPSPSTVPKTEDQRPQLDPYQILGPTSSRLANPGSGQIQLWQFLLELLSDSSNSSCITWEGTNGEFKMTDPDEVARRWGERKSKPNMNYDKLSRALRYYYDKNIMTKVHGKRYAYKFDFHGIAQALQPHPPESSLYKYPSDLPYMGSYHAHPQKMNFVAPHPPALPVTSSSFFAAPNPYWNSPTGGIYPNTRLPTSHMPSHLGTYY
# Procedure, shortened: as §1
# ELF1 = ELF1 (Homo sapiens, UniProt P32519 1-619); settings: protein: recombinant; tags: N-terminal GST; dsDNA, one strand shown
# Procedure, shortened: as §1
# EHF = target: T5, EHF (Homo sapiens, UniProt Q9NZC4 1-300); settings: protein: recombinant; tags: N-terminal GST; dsDNA, one strand shown
# T5 sequence: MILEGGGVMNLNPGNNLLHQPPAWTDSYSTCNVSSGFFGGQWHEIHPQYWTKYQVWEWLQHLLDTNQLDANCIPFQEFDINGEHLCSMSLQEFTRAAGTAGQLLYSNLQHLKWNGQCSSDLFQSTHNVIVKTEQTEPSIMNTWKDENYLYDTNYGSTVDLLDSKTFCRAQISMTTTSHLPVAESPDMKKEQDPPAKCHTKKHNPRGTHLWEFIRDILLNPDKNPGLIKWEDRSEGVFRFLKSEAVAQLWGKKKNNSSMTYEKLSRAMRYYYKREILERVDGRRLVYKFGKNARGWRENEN
# Procedure, shortened: as §1
# SPI1 = SPI1 (Homo sapiens, UniProt P17947 1-270); settings: protein: recombinant; tags: N-terminal GST; dsDNA, one strand shown
# Procedure, shortened: as §1
# SPIB = SPIB (Homo sapiens, UniProt Q01892 1-262); settings: protein: recombinant; tags: N-terminal GST; dsDNA, one strand shown
# Procedure, shortened: as §1
# ELK3 = target: T6, ELK3 (Homo sapiens, UniProt P41970 1-407); settings: protein: recombinant; tags: N-terminal GST; dsDNA, one strand shown
# T6 sequence: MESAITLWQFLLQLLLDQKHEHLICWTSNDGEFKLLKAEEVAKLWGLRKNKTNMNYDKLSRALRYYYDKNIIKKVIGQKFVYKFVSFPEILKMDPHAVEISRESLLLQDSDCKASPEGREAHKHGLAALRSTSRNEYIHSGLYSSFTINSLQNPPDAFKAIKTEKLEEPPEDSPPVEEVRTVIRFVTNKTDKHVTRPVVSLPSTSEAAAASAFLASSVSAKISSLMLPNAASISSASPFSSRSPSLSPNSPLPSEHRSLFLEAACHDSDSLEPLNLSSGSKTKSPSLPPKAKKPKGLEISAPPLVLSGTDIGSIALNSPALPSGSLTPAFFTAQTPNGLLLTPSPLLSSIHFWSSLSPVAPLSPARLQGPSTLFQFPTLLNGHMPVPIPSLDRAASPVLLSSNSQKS
# Procedure, shortened: as §1
# FEV = target: T7, FEV (Homo sapiens, UniProt Q99581 1-238); settings: protein: recombinant; tags: N-terminal GST; dsDNA, one strand shown
# T7 sequence: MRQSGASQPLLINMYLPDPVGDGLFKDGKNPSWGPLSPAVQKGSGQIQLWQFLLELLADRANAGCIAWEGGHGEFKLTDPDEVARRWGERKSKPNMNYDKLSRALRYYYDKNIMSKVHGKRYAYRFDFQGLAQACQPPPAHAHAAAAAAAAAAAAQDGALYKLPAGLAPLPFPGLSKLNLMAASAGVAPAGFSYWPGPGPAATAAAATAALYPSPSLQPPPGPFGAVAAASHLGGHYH
# Procedure, shortened: as §1
# ETV5 = ETV5 (Homo sapiens, UniProt P41161 1-510); settings: protein: recombinant; tags: N-terminal GST; dsDNA, one strand shown
# Procedure, shortened: as §1
# HSF1 = HSF1 (Homo sapiens, UniProt Q00613 1-529); settings: protein: recombinant; tags: N-terminal GST; chain copies: 3; dsDNA, one strand shown
# Procedure, shortened: as §1
# SPIC = target: T8, SPIC (Homo sapiens, UniProt Q8N5J4 1-248); settings: protein: recombinant; tags: N-terminal GST; dsDNA, one strand shown
# T8 sequence: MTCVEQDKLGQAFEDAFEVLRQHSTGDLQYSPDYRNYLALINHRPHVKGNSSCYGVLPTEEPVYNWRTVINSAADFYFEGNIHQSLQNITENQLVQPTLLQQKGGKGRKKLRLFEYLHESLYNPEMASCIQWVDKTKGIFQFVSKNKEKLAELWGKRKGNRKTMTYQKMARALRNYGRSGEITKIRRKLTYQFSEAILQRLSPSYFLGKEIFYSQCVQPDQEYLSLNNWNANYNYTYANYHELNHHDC
# Procedure, shortened: as §1
# ELF4 = ELF4 (Homo sapiens, UniProt Q99607 1-663); settings: protein: recombinant; tags: N-terminal GST; dsDNA, one strand shown
# Procedure, shortened: as §1
# ELK4 = target: T9, ELK4 (Homo sapiens, UniProt P28324-2 1-405); settings: protein: recombinant; tags: N-terminal GST; dsDNA, one strand shown
# T9 sequence: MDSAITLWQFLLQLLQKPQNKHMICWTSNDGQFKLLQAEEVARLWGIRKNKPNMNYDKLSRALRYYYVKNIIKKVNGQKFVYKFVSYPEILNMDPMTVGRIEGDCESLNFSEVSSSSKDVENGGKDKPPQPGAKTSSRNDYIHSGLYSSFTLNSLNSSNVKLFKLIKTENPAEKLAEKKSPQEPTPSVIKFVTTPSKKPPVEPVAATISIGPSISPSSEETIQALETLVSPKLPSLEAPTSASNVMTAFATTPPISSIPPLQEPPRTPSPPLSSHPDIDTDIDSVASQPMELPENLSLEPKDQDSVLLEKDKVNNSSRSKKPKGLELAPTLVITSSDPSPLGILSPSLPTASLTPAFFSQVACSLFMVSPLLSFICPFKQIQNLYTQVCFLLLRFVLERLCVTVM
# Procedure, shortened: as §1
# ETV2 = target: T10, ETV2 (Homo sapiens, UniProt O00321 1-342); settings: protein: recombinant; tags: N-terminal GST; dsDNA, one strand shown
# T10 sequence: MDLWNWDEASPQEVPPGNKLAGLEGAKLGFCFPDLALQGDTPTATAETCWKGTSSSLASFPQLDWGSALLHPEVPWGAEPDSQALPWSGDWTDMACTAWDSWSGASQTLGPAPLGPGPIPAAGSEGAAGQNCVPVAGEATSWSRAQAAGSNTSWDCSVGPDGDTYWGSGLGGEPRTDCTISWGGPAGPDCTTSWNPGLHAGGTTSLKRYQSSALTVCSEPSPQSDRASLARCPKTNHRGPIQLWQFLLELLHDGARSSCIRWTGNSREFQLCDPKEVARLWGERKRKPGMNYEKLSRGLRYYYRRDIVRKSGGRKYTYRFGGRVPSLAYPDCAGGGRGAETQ
# Procedure, shortened: as §1
# ELF3 = target: T11, ELF3 (Homo sapiens, UniProt P78545 1-371); settings: protein: recombinant; tags: N-terminal GST; dsDNA, one strand shown
# T11 sequence: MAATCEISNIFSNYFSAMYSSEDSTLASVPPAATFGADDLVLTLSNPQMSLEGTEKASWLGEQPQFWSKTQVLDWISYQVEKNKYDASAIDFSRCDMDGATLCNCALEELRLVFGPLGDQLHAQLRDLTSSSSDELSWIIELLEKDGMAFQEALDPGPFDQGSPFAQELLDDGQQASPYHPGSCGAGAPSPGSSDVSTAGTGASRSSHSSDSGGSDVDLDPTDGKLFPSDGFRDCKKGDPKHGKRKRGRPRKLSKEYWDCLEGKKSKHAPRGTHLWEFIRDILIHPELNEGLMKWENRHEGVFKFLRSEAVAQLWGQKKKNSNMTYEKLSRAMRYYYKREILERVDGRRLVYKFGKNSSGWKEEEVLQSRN
# Procedure, shortened: as §1
# CRX = CRX (Homo sapiens, UniProt O43186 1-299); settings: protein: recombinant; tags: N-terminal GST; dsDNA, one strand shown
# Procedure, shortened: as §1
# ETV1 = ETV1 (Homo sapiens, UniProt P50549 1-477); settings: protein: recombinant; tags: N-terminal GST; dsDNA, one strand shown
# Procedure, shortened: as §1
# Sequence of ETV5 (P41161 whole entry): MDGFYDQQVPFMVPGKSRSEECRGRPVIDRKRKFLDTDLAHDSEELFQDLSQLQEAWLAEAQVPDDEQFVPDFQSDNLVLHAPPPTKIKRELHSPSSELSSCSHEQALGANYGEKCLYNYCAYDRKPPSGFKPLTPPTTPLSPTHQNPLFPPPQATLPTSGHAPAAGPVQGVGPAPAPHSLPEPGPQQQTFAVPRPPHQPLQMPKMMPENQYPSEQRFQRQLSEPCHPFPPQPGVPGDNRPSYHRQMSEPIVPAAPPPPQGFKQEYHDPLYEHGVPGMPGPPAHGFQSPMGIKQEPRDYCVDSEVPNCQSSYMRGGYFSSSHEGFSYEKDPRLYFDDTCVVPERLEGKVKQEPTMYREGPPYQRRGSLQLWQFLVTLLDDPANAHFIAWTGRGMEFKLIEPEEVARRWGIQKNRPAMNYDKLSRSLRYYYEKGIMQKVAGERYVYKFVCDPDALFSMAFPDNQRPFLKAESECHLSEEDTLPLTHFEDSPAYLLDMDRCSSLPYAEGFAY
# Sequence of ETV1 (P50549 whole entry): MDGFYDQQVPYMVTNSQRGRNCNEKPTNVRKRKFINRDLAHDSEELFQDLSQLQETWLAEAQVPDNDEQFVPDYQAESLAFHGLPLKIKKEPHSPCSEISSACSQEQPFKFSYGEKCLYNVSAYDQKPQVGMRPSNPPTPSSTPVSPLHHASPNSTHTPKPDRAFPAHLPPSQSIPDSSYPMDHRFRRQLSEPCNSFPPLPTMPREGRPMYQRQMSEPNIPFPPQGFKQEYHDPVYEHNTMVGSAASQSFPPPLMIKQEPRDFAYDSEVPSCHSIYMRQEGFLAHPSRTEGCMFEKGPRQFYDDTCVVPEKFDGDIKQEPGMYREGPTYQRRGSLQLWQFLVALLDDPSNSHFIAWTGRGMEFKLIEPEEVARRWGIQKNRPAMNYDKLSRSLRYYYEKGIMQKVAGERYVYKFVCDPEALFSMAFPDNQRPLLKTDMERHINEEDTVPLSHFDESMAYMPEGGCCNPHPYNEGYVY
# Sequence of ELF4 (Q99607 whole entry): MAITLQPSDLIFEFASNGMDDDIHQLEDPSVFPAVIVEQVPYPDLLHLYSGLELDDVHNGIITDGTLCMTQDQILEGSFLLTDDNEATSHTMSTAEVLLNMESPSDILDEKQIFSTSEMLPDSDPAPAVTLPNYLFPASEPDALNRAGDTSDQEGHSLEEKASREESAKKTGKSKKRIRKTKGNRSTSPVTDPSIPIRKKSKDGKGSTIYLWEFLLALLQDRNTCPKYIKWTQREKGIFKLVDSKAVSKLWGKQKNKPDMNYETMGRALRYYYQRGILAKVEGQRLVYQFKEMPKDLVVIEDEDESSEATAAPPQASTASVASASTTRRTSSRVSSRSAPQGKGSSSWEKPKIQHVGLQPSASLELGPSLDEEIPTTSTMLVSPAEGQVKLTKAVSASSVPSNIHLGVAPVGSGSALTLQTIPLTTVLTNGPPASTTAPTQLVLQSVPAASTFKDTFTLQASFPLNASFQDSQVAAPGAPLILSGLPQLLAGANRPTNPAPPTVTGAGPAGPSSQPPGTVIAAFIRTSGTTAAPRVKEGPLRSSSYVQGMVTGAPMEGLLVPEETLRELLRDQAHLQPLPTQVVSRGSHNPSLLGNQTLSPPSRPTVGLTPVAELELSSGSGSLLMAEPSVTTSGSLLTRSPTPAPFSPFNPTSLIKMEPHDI
# Sequence of SPIB (Q01892 whole entry): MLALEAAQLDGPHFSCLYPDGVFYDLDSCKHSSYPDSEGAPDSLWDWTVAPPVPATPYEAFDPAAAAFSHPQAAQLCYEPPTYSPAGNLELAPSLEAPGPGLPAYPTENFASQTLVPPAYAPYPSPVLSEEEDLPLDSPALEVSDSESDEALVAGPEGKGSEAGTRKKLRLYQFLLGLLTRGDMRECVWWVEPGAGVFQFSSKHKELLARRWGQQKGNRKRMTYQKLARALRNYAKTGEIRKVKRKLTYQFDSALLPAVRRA
# Sequence of CRX (O43186 whole entry): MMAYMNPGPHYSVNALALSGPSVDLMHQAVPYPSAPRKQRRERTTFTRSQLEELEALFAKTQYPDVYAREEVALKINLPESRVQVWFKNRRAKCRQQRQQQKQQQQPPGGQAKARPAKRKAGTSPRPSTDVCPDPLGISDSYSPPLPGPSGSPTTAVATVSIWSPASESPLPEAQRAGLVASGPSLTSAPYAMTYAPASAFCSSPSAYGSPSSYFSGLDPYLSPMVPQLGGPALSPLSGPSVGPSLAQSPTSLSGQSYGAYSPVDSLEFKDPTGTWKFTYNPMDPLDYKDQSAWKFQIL
# Sequence of ELF1 (P32519 whole entry): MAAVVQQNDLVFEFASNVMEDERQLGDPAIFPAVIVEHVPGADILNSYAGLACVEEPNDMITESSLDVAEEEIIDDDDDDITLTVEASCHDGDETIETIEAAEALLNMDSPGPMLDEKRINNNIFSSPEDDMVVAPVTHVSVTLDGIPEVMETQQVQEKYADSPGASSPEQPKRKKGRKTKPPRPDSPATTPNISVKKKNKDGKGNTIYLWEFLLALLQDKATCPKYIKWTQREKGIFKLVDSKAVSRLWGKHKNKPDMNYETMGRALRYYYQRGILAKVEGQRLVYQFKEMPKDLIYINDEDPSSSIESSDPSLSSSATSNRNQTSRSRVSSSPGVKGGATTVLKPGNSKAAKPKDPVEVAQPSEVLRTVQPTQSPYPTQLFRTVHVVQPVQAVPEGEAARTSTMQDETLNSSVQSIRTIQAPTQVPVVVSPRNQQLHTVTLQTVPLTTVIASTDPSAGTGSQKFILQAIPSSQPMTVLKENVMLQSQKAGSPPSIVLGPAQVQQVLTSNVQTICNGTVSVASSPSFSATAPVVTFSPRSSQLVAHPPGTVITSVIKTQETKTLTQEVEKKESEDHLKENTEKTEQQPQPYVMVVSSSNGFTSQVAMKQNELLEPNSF
# Sequence of HSF1 (Q00613 whole entry): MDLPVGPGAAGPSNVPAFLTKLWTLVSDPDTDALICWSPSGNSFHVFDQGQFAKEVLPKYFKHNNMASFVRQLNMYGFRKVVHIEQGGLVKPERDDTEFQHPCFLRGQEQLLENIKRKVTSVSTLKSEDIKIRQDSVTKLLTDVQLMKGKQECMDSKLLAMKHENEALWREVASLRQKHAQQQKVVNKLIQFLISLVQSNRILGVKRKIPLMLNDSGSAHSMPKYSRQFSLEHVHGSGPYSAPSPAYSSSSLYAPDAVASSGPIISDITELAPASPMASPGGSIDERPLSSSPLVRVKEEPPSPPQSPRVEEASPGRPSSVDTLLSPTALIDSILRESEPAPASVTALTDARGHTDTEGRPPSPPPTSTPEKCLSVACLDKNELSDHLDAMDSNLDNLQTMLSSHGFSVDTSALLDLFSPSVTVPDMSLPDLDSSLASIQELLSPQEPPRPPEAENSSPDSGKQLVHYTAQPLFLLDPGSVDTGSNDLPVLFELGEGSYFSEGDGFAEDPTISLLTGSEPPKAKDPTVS
sequence,measurement,setting,value
TACGCG,binding signal,FLI1,"1.12 fold enrichment (6-mer frequency, TF over GST control)"
same,binding signal,ELK1,"1.14 fold enrichment (6-mer frequency, TF over GST control)"
same,binding signal,GABPA,"1.24 fold enrichment (6-mer frequency, TF over GST control)"
same,binding signal,ERG,"1.14 fold enrichment (6-mer frequency, TF over GST control)"
same,binding signal,ELF1,"1.12 fold enrichment (6-mer frequency, TF over GST control)"
same,binding signal,EHF,"1.06 fold enrichment (6-mer frequency, TF over GST control)"
same,binding signal,SPI1,"1.12 fold enrichment (6-mer frequency, TF over GST control)"
same,binding signal,SPIB,"1.13 fold enrichment (6-mer frequency, TF over GST control)"
same,binding signal,ELK3,"1.28 fold enrichment (6-mer frequency, TF over GST control)"
same,binding signal,FEV,"1.11 fold enrichment (6-mer frequency, TF over GST control)"
same,binding signal,ETV5,"1.21 fold enrichment (6-mer frequency, TF over GST control)"
same,binding signal,HSF1,"1.17 fold enrichment (6-mer frequency, TF over GST control)"
same,binding signal,SPIC,"1.12 fold enrichment (6-mer frequency, TF over GST control)"
same,binding signal,ELF4,"1.12 fold enrichment (6-mer frequency, TF over GST control)"
same,binding signal,ELK4,"1.25 fold enrichment (6-mer frequency, TF over GST control)"
same,binding signal,ETV2,"1.21 fold enrichment (6-mer frequency, TF over GST control)"
same,binding signal,ELF3,"1.19 fold enrichment (6-mer frequency, TF over GST control)"
same,binding signal,CRX,"1.24 fold enrichment (6-mer frequency, TF over GST control)"
same,binding signal,ETV1,"1.23 fold enrichment (6-mer frequency, TF over GST control)"
